High-throughput results from PubChem BioAssay.
ELG1 genotoxic: genotoxicity induction in ELG1-luciferase HEK293T cells; Potency, µM (top dose mostly 46 µM), most hits filed as activators; HEK293T ELG1-luciferase reporter, luminescence, 16 h; 1.3% of 330,000 active; further: nearly all actives have a fitted effect of over 60% in size
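Luminescence read-out: rising ELG1-luciferase signal, reflecting elevated ELG1 protein under genetic stress, flags genotoxic compounds. Cells were treated for 16 hr at 37 °C before ONE-Glo detection.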
Rab9 promoter act: activators of Rab9 promoter; Huh7 Rab9 promoter-luciferase reporter, luminescence, 24 h; Potency, µM (highest dose often 9.22 µM), hits mostly activators; 2.8% of 320,000 active; further: nearly all actives have a fitted effect of over 60% in size
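Luminescence from Amplite-detected luciferase (10 minutes, ambient) reports Rab9 promoter activation. Before that, stable Rab9-luciferase Huh7 cells (1500/well, reduced-serum OP-MEM I plus 10% FBS) were exposed to compound for 24 hours at 37C.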
p53 reactivator: mutant p53 re-activation in reporter cells | H1299 p53-A138V BP100-luciferase reporter, luminescence, 24 h | Potency, µM (series often up to 92.2 µM), hits mostly activators | 0.063% of 320,000 active; further: nearly all actives have a fitted effect of over 45% in size
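p53-null H1299 cells stably carrying temperature-sensitive p53-A138V and a BP100-luciferase reporter were pinned with compounds (4-point, 1:5 series) and held 24 hrs at 37 deg C. Luminescence was read 10 min after detection reagent.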
FLuc modulator: inhibits or activates purified firefly luciferase, miR-21 counter-screen. P08659. purified FLuc, Km substrates, luminescence inhibition. Potency, µM (series often up to 57.5 µM), usual class: inhibitors. 6.9% of 360,000 active; further: nearly all actives have a fitted effect of over 55% in size
Target sequence (P08659 whole entry, looked up): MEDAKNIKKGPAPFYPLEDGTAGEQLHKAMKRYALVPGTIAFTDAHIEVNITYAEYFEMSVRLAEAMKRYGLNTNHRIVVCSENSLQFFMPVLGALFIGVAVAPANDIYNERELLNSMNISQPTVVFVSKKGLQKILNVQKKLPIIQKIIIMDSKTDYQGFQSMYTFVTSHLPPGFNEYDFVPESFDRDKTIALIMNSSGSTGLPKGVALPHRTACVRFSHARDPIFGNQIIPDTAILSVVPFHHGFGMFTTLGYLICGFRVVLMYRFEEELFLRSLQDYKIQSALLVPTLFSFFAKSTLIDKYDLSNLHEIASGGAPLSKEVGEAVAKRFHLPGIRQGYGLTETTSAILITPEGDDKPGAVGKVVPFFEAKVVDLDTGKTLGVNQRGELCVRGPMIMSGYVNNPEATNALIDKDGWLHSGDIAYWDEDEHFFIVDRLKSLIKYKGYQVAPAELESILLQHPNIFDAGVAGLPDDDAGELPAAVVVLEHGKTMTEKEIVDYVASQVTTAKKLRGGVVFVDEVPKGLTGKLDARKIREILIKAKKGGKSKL
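Purified P. pyralis luciferase, 10 nM final, with Km-level 10 uM D-luciferin and 10 uM ATP in 50 mM Tris acetate pH 7.5, 10 mM Mg acetate, 0.01% Tween-20, 0.05% BSA; 6-point qHTS titration about 60 µM downward; luminescence read.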
NPC1 prom act: NPC1 promoter activation; Huh7 NPC1 promoter luciferase reporter, 24 h; Potency, µM (doses to about 9.22 µM), actives largely listed as activators; 2.4% of 320,000 active; further: nearly all actives have a fitted effect of over 60% in size
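Luminescence read-out of NPC1 promoter-driven luciferase in stably transfected Huh7 cells; compounds delivered in DMSO and left 24 h at 37C, 5% CO2, qHTS titration format.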
SMN2 splice enh: SMN2 splice variant enhancement; AID 1458; HEK293 SMN2-luciferase splicing reporter, luminescence, 30-36 h; Potency, µM (highest dose often 46.1 µM), hits mostly activators; 2.8% of 210,000 active; further: nearly all actives have a fitted effect of over 55% in size
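HEK293 cells carry an SMN2 […]–luciferase reporter in which exon 7 inclusion puts luciferase in frame. Cells were plated 10-12 h before compound addition, then incubated 30-36 h at 37C. ONE-Glo luminescence was read; sodium butyrate at 4.5 mM final served as control.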
A number is an active result; . = inactive; ? = inconclusive; / = no result given; [ ] = remark or other dose. Compounds with a hit are over-represented: about 7.3% of the library has one in this group of screens. The call rests on the fitted dose curve; in most records, active means well fitted curve in the direction sought with a large enough effect; inconclusive means small, poorly fitted or top-dose-only effect, or another doubt; inactive means no such curve, though single readings can be large; an effect the other way counts as inactive or inconclusive.

SMILES	ELG1 genotoxic	Rab9 promoter act	p53 reactivator	FLuc modulator	NPC1 prom act	SMN2 splice enh
COc1ccc(OCc2cc(C(=O)NCCc3ccccc3)no2)c(Cl)c1	.	.	.	?	.	/
COc1cccc(N/C=C/C(=O)c2ccc(OC)c(OC)c2)c1	?	?	.	1.35µM	3.55µM	/
COc1ccccc1N1CCN(C(=O)Cn2c(=O)nc(-c3ccccc3)c3cc(Cl)ccc32)CC1	/	/	/	.	/	/
CCCCC(=O)Nc1cccc(C(=O)N/N=C/c2ccc(OC)cc2OC)c1	.	.	.	16.9µM	.	.
COc1ccc(-n2nc(C(=O)NCC(=O)N3CCC(C)CC3)c3ccccc3c2=O)cc1	.	?	?	2.1µM	?	/
CSc1ccc(C2c3[nH]c4ccccc4c3CCN2C(=O)c2cc(C)n(C)n2)cc1 (centres undefined)	?	?	.	17µM	.	?
C/C(=N\NC(=O)c1cccnc1)c1ccccc1	.	.	/	.	.	/
O=C(Nc1ccnc(-c2ccncc2)n1)c1ccccc1Cl	.	.	.	.	.	.
CCc1nnc(NC(=O)C2CCCN(S(=O)(=O)c3ccc(OC)cc3)C2)s1 (centres undefined)	.	.	.	19µM	.	/
COc1cccc(Cn2c(CNS(=O)(=O)c3ccc(F)c(Cl)c3)nc3cccnc32)c1	/	/	/	.	/	/
O=C(O)c1ccc(N/N=C2/CCCc3ccccc32)cc1	?	2.5µM	.	9.5µM	3.2µM	/
Cc1nc(NC(=O)c2cccc(-c3cc4ccccc4oc3=O)c2)ccc1Br	.	?	?	.	?	?
CCO/N=C(\N)c1[nH]ncc1Br	.	.	.	.	.	/
C/C(=N/Nc1nc(C)c(C)s1)c1cccc([N+](=O)[O-])c1	?	?	?	12µM	?	/
Cc1ccc(C(=O)N2CCc3ccccc32)o1	?	1.6µM	?	9.5µM	2.2µM	7.9µM
CC(C)(C)OC(=O)N1CCC(c2c(C(=O)N3CCCCC3)cnn2-c2ccccc2Cl)CC1	/	/	/	.	/	/
Cn1c(=N)n(CC(=O)c2ccc(F)cc2)c2ccccc21	?	0.891µM	.	1.35µM	?	/
NC(=O)c1cccc(-c2noc(-c3ccccc3F)n2)c1	?	0.794µM	?	2.69µM	0.891µM	/
CC(=O)Nc1ccc(C(=O)OCCCOC(=O)c2ccc(NC(C)=O)cc2)cc1	.	.	.	.	.	/
COc1ccc(-c2cc(C)no2)cc1S(=O)(=O)Nc1cccc(C(F)(F)F)c1	/	/	/	.	/	/
CCn1nnc2cc(C(=O)Nc3cccc(C)c3C)ccc21	/	/	/	.	/	/
Cc1cc(N2CCCCC2)nc2ccc(NC(=O)CCC(=O)N3CCN(c4ccccc4)CC3)cc12	/	/	/	9.53µM	/	.
Cc1ccc(C(=O)ON=C2CCN(c3ccc([N+](=O)[O-])cc3)CC2)cc1	.	.	.	11µM	.	.
NS(=O)(=O)c1ccc(NC(=O)Nc2cccc3ccccc23)cc1	.	.	.	.	.	.[9.22 µM]
Cc1cccc(NCc2nc3ccccc3n2CCOc2ccccc2C)c1	/	/	/	.	/	.
SMILES	ELG1 genotoxic	Rab9 promoter act	p53 reactivator	FLuc modulator	NPC1 prom act	SMN2 splice enh
CC(OC(=O)c1ccc(F)cc1)C(=O)Nc1nc(-c2cccc([N+](=O)[O-])c2)cs1 (centres undefined)	.	.	.	.	.	.
CC(C)CN1C(=O)c2ccc(NC(=O)C3CC3)cc2C1=O	.	.	/	.	.	/
Cc1cc(C)c(S(=O)(=O)NCCc2sc3nc(-c4ccc(F)cc4)nn3c2C)c(C)c1	/	/	/	.	/	/
O=C(NN1C(=O)/C(=C/c2ccc(O)cc2)SC1=S)c1ccccc1O	.	.	.	?	.	/
CCOC(=O)NC(=O)COC(=O)CCCSc1nc2ccccc2s1	.	.	.	?	.	.
CC(C)c1ccc(CNc2ccc3c(c2)ncn3C)cc1	.	3.5µM	.	15µM	3.2µM	/
Cc1cccc(C(=O)OCC(=O)N2CCCCCC2)c1	?	?	?	19µM	?	/
CCOC(=O)C(=O)Nc1ccc(Oc2ccccc2)cc1	.	.	.	15µM	.	.
